MITF TRPM1 inh: inhibitors of MITF-driven TRPM1 promoter in melanoma cells; SK-MEL-5 TRPM1 promoter luciferase, 24 h; inhibition, % at 12.5 µM; hit rate 0.83% among 330,000; AID 488899;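 active = mean inhibition across replicates of 60% or more, whatever share of single replicates reaches that level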
Peg3 promoter: Peg3 promoter activity inhibition; inhibition, % at 20 µM; HeLa PEG-Prom luciferase reporter, luminescence, overnight; hit rate 1.7% among 360,000;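 active = inhibition of at least 50% at 20 µM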
EBV LMP1 NFkB: Epstein-Barr LMP1 NF-kappaB reporter inhibition; LMP1-induced NF-kappaB luciferase reporter cells, luminescence; inhibition, % at 12.5 µM; hit rate 0.69% among 350,000; AID 504558; in the data active = inhibition above about 41%;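 note: 0% = neutral control wells and 100% = reference inhibitor control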
TROY signal inh: inhibitors of TROY-dependent NF-kB signaling; inhibition, % at 10 µM; AID 1347056; hit rate 0.98% among 360,000; Q293 LMP1-TROYcd NF-kB luciferase reporter, 4 h;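 active = compounds whose plate-normalised and pattern-corrected inhibition of the luciferase reporter signal at the single screening dose is 50% or more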
TWEAK Fn14 block: TWEAK-Fn14 signaling inhibition | hit rate 2% among 360,000 | inhibition, % at 10 µM | AID 1159606 | TWEAK-stimulated Fn14 reporter cells, luciferase luminescence, 8 h; in the data active = inhibition above about 50%
Shn3 inh set2: Schnurri-3 reporter inhibition in Clone20 osteoblasts; Clone20 osteoblast Shn3 3'UTR firefly luciferase, 24 h; inhibition, % at 12.5 µM; hit rate 0.52% among 360,000;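 active = mean inhibition of at least 75% with every replicate also reaching 75%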;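 note: 0% = median of neutral control wells and 100% = pilot-screen positive control compound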
Numbers without * were called inactive; ? = inconclusive; . = not tested or not shown. Rows were chosen to be rich in hits. Some 4.1% of all compounds tested hit in one or more screens of this group.

SMILES	MITF TRPM1 inh	Peg3 promoter	EBV LMP1 NFkB	TROY signal inh	TWEAK Fn14 block	Shn3 inh set2
CCC1(C)Cc2[nH]c(=O)c(C#N)cc2CO1 (stereo not drawn)	3	-9	-12	8	86*	9
C[C@H](CO)N1C[C@H](C)[C@@H](CN(C)C)Oc2c(NC(=O)Cc3ccccc3)cccc2C1=O	-5	7	44*	-3	-27	-1
Cc1occc1C(=O)N/N=C/C1=C(N2CCOCC2)C(=C/c2ccc(Cl)cc2Cl)/CC1	6	13	-9	-27	-34	-5
CN(/N=C\c1ccc(O)c(O)c1)c1nc(-c2ccccc2)cc(-c2ccccc2)n1	12	10	-18	-22	-7	92*
CCOC(=O)Cc1csc(/N=C/c2c(O)n(-c3ccc(C)c(C)c3)c(=O)c3ccccc23)n1	66*	2	1	-30	6	71
CC(C)=C1C2CCC1C(C(=O)Nc1sc(C)c(-c3ccc(C(C)C)cc3)c1C(N)=O)C2C(=O)O (stereo not drawn)	-4	28	9	51*	36	25
O=C(CSc1nnc(CNC(=O)c2ccccc2)o1)NCc1ccccc1Cl	-1	3	6	16	-1	3
COC(=O)C1CN(C(=O)COc2ccc(Cl)c(C)c2)c2ccccc2O1 (stereo not drawn)	1	-26	-6	-26	-12	7
Cc1ccc(Nc2c(-c3ccccn3)nc3ccc(C)cn23)cc1	70*	12	28	16	3	95*
COC(=O)c1cc2n(n1)CCN(Cc1ccccc1Cl)C2=O	-8	7	70*	-11	-6	-3
CCOC(=O)c1c(C)[nH]c(C(=O)NNC(=O)c2ccccc2F)c1C	-70	-188	-17	-17	26	-32
Nc1cc(OC(=O)c2cccs2)nn1S(=O)(=O)c1ccc(F)cc1	-12	8	3	3	6	11
COc1cc(N=Nc2ccccc2C(=O)O)ccc1O	15	-12	4	5	12	11
C[C@@H]1CCCCO[C@@H](CN(C)CC2CCCCC2)[C@@H](C)CN([C@H](C)CO)C(=O)c2cc(NS(=O)(=O)c3ccc(Cl)cc3)ccc2O1	.	90*	-14	17	2	42
COc1ccc(-c2oc3ncnc(NCCCN4CCOCC4)c3c2-c2ccc(OC)cc2)cc1	-1	64*	35	5	14	15
COc1ccc(-c2c(-c3cc(OC)cc(OC)c3)n(C)c3ccc(-c4cnc(N)nc4)cc23)cc1	-19	7	9	-5	-90	4
Cc1ccc(C(O)(C(=O)NNc2ccccn2)c2ccc(C)cc2)cc1	10	16	-8	-8	-1	1
CCCCNc1c(-c2ccc(-c3cccc(Cl)c3)cc2)nc2ccccn12	-80	-272	-16	-45	-15	-33
O=C(Nc1ccccc1)c1ccccc1NS(=O)(=O)c1ccc(Cl)s1	-2	44	9	63*	23	24
Cn1c(-c2ccccc2)n[nH]c1=S	-15	7	-3	-10	85*	10
CCCCNS(=O)(=O)c1ccc2nc(-c3cccnc3)cc(C(=O)NCC(OC)OC)c2c1	-3	12	-3	9	2	-2
CCc1ccc(-c2nc(CN3CCC(C(=O)N4CCN(c5ccccn5)CC4)CC3)c(C)o2)cc1	37	30	5	2	35	-2
COc1ccc(NC(=O)COC(=O)c2c3c(nc4ccccc24)CCCC3)cc1	4	34	7	42	59*	46
COc1ccc(/C=N/NC(=O)c2nc(-c3ccccc3)n(-c3ccccc3)n2)c(O)c1	57	31	19	11	10	91*
CC(C)(C)OC(=O)NCCCCCc1cn([C@@H](CO)C(=O)NCCCCCCCCCCC(=O)N2CCN(C(=O)OC(C)(C)C)CC2)nn1	58	93*	15	73*	103*	34
SMILES	MITF TRPM1 inh	Peg3 promoter	EBV LMP1 NFkB	TROY signal inh	TWEAK Fn14 block	Shn3 inh set2
O=C(Nc1nc2ccccc2[nH]1)c1ccc(OC(F)F)cc1	1	-116	-2	5	-1	11
COc1cc(OC)c(NC(=O)c2cc3ccccc3cc2O)cc1Cl	3	-54	-36	57*	94*	3
NC(Cc1ccc(C(F)(F)F)cc1)c1csc(Nc2ncccn2)n1 (stereo not drawn)	.	8	.	6	-11	25
CCCCN(C(=O)c1ccc(-c2ccc(Cl)cc2)o1)c1c(N)n(CCC)c(=O)[nH]c1=O	-10	2	-3	-8	14	0
COc1ccc(NC(=O)C2(C)Cc3c(-c4ccc(N(C)C)cc4)ccnc3O2)cc1OC (stereo not drawn)	.	18	.	-2	-18	-20
CCOC(=O)c1cc(NC(=O)N(C(C)C)C2CCCCC2)c(C)nc1C	-8	6	-4	-4	-5	-25
O=C(NCc1cccc(Cl)c1)c1cc(COc2ccc3ncccc3c2)on1	16	0	8	53*	61*	?
O=C(NNc1ccccc1[N+](=O)[O-])Nc1ccc(Cl)c(Cl)c1	-2	-9	32	55*	39	5
CC1(C(=O)NC2CCCC2)CCC(=O)N1C1CCN(Cc2ccccc2)CC1 (stereo not drawn)	.	-13	.	23	3	-20
O=C(O)CSCC(=O)N1CCN(Cc2ccc3c(c2)OCO3)CC1	-5	3	-2	-1	11	-2
CN=c1scc(C)n1/N=C/c1ccc(O)cc1O	-7	-96	35	-24	64*	-6
CC1=C(SCc2ccccc2)C(=O)c2ccccc2C1=O	70*	85*	-1	38	88*	78
O=C(CCl)N(C/C=C/c1ccccc1)c1ccc2c(c1)OCCO2	4	-59	-10	23	60*	-9
Cn1nnnc1Sc1ncnc2scc(-c3ccccc3C(F)(F)F)c12	43	18	4	9	28	-10
COc1ccccc1C1CC(=O)Oc2c(C(C)C)ccc(C)c21 (stereo not drawn)	8	8	0	16	14	-1
COC(=O)CCC(=O)N1CCC(Oc2cccc(C(=O)NCc3ccccn3)c2)CC1	.	10	1	0	18	3
CCOC(=O)/C(Sc1nc(-c2ccccc2)cc(-c2ccccc2)c1C#N)=C(\C)O	-2	18	1	13	-10	0
C=CS(=O)(=O)N(Cc1ccc(Cl)c(Cl)c1)C[C@@H](O)CO	-32	69*	25	-11	32	4
CCC(=O)Nc1ccc(Nc2nc(C)c([N+](=O)[O-])c(Nc3ccc(NC(=O)CC)cc3)n2)cc1	12	53*	4	6	34	24

Screening results: PubChem, several laboratories
